Values without a mark were called inactive. Activity calls are given as the source filed them. The call rests on the fitted dose curve; in most records, active means well fitted curve in the direction sought with a large enough effect in the repeat runs; inconclusive means weak or mixed curves; inactive means flat fitted curve, though single readings scatter.
Assay: qHTS assay to test for compound auto fluorescence at 535 nm (green) in HEK293 cell free culture (AID 720682)
Details: cell-free medium, green autofluorescence 485/535 nm, hits give high values; series mostly up to 91.3 µM; activity change: at the top concentration
Outline: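 Compounds were pin-transferred into cell-free DMEM with 10% FBS, and green fluorescence was read at excitation 485 nm and emission 535 nm. Intensities were expressed as fluorescein-equivalent values.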
On the % scale 0 is the no-effect control and ±100 the full control effect.

Structure (SMILES) | activity change
CN1[C@@H]2CC[C@H]1CC(OC(=O)c1c[nH]c3ccccc13)C2 (stereo partly specified) | -0.0205% [at 46 µM]
CN1CCC[C@@H]1Cc1c[nH]c2ccc(CCS(=O)(=O)c3ccccc3)cc12 | -0.0453% [at 46 µM]
CC1CN(c2ccccc2)NC1=O (stereo unspecified) | 0.0067%
CC(C)=CCCC(C)CCOC=O (stereo unspecified) | -0.0015%
CCOC(=O)CS | 0.0606% [at 95.7 µM]
Cc1cc2c(s1)Nc1ccccc1N=C2N1CCN(C)CC1 | 0.0356% [at 46 µM]
O=C1CCCCC1C1CCCCC1 (stereo unspecified) | -0.258%
CCC(=O)c1ccc2c(c1)N(CCCN(C)C)c1ccccc1S2 | 0.145% [at 46 µM]
CN(C)CCOc1ccccc1Cc1ccccc1 | 0.0603% [at 46 µM]
CCOc1ccc(NS(=O)(=O)c2ccc(N)cc2)nn1 | -0.0947% [at 46 µM]
Cn1cnc2c(F)c(Nc3ccc(Br)cc3Cl)c(C(=O)NOCCO)cc21 | -0.0034% [at 46 µM]
CCCCCCCCCCCCCCCCOP(=O)([O-])OCC[N+](C)(C)C | -0.211% [at 46 µM]
CCN(CCCc1ccccc1)CCCc1ccccc1 | 0.0298% [at 18.6 µM]
CCCCCCCCCCCCOCCOS(=O)(=O)O | -0.0362%
CCNCCO | -0.0139%
O=C(CC(=O)C(F)(F)F)c1ccccc1 | 0.0637% [at 95.7 µM]
CCCCCCCOC(=O)CCC | 0.0837%
O=[N+]([O-])c1nccn1CO[C@@H](CO)[C@H](O)CO | 0.0255% [at 46 µM]
CCCCNc1ccc(C(=O)OCCN(CC)CC)cc1 | 0.0063% [at 46 µM]
C[C@@H]1CN(c2c(F)c(F)c3c(=O)c(C(=O)O)cn(C4CC4)c3c2F)C[C@H](C)N1 | -0.0142% [at 46 µM]

Assay: qHTS assay to test for compound auto fluorescence at 590 nm (red) in HEK293 cell free culture (AID 720683)
Details: cell-free medium autofluorescence, Ex540/Em590 red; series mostly up to 91.3 µM; fluorescence, % of fluorescent control: at the top concentration
Outline: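 Cell-free wells of DMEM with 10% FBS received compound, and intrinsic fluorescence was read at excitation/emission 540/590 nm. Values expressed as equivalence to Rose Bengal sodium.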

Structure (SMILES) | fluorescence, % of fluorescent control | outcome
O=CCCc1ccccc1 | -0.0033% | 
CC1=C2[C@H](/C=C(\C)C(=O)O)CC[C@@H](C)[C@H]2CC1 | -0.175% [at 95.7 µM] | 
Oc1ccccc1F | 0.0371% | 
CCOc1ccc(NC(N)=O)cc1 | 0.141% | 
COc1ccc2nc(NC(=O)Nc3ccccc3)sc2c1 | -0.513% [at 46 µM] | 
CCC/C=C/CO | 0.008% | 
CN1C(=O)CC(c2ccccc2)C1=O (stereo unspecified) | 0.419% [at 46 µM] | 
Cc1ccc(C(C)C)cc1O | 0.157% | 
Cc1c[nH]c(=S)[nH]c1=O | 0.0516% | 
CC1=NN(c2cc(Cl)c(S(=O)(=O)O)cc2Cl)C(=O)C1N=Nc1ccc(S(=O)(=O)O)cc1 (stereo unspecified) | 0.0522% | 
CCOc1ccc(OCC)c(Cl)c1 | 0.0344% | 
Cc1ccc([N+](=O)[O-])c(N)c1 | 0.0287% | 
CN1CCN(C2=Nc3ccccc3Oc3ccc(Cl)cc32)CC1 | 0.0885% [at 18.6 µM] | 
CC(C)O |  | inactive
CN1[C@@H]2CC[C@H]1CC(OC(=O)c1c[nH]c3ccccc13)C2 (stereo partly specified) | -0.0028% [at 46 µM] | 
CN1CCC[C@@H]1Cc1c[nH]c2ccc(CCS(=O)(=O)c3ccccc3)cc12 | -0.53% [at 46 µM] | 

Structure (SMILES) | fluorescence, % of fluorescent control | outcome
CC1CN(c2ccccc2)NC1=O (stereo unspecified) | -0.267% | 
CC(C)=CCCC(C)CCOC=O (stereo unspecified) | 0.0372% | 
CCOC(=O)CS | 0.0783% [at 95.7 µM] | 
Cc1cc2c(s1)Nc1ccccc1N=C2N1CCN(C)CC1 | -0.107% [at 46 µM] | 
CCC(=O)c1ccc2c(c1)N(CCCN(C)C)c1ccccc1S2 | -0.288% [at 46 µM] | 
CN(C)CCOc1ccccc1Cc1ccccc1 | -0.0095% [at 46 µM] | 
CCOc1ccc(NS(=O)(=O)c2ccc(N)cc2)nn1 | -0.272% [at 46 µM] | 
CCCCCCCCCCCCCCCCOP(=O)([O-])OCC[N+](C)(C)C | 0.274% [at 46 µM] | 
CCN(CCCc1ccccc1)CCCc1ccccc1 | 0.107% [at 18.6 µM] | 
CCCCCCCCCCCCOCCOS(=O)(=O)O | 0.0294% | 
O=C(CC(=O)C(F)(F)F)c1ccccc1 | 0.0029% [at 95.7 µM] | 
CCCCCCCOC(=O)CCC | -0.109% | 
O=[N+]([O-])c1nccn1CO[C@@H](CO)[C@H](O)CO | 0.322% [at 46 µM] | 
CCCCNc1ccc(C(=O)OCCN(CC)CC)cc1 | -0.449% [at 46 µM] | 
C[C@@H]1CN(c2c(F)c(F)c3c(=O)c(C(=O)O)cn(C4CC4)c3c2F)C[C@H](C)N1 | -0.0737% [at 46 µM] | 

— PubChem BioAssay (Tox21)
